High-throughput results from PubChem.
Hits are enriched below; roughly 2.1% of the tested compounds scored in any of these assays.
MITF TRPM1 inh – inhibitors of MITF-driven TRPM1 promoter in melanoma cells; 330,000 tested, 0.83% active; AID 488899; inhibition, % at 12.5 µM; SK-MEL-5 TRPM1 promoter luciferase, 24 h;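 active = mean inhibition across replicates of 60% or more, whatever share of single replicates reaches that level; inconclusive = some that reach 60%, reason not given; inactive = mean inhibition across replicates below 60%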
LMP1 NFkB inh – reduces LMP1-driven NF-kappaB luciferase signal; 350,000 tested, 0.69% active; inhibition, % at 12.5 µM; LMP1-induced NF-kappaB luciferase reporter cells, luminescence; AID 504558; in the data active = inhibition above about 41%; inconclusive = no clear call, values can overlap the other calls;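 also: 0% = neutral control wells and 100% = reference inhibitor control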
Shn3 3UTR inh – inhibitors of Schnurri-3 3'UTR reporter in osteoblasts. inhibition, % at 12.5 µM. 360,000 tested, 0.52% active. Clone20 osteoblast Shn3 3'UTR firefly luciferase, 24 h;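 active = mean inhibition of at least 75% with every replicate also reaching 75%; inconclusive = mean inhibition at least 75% but some replicate below; inactive = mean inhibition below 75%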;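 also: 0% = median of neutral control wells and 100% = pilot-screen positive control compound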
aSyn UTR inh – 5' untranslated region of α-synuclein, MLPCN primary screen | alpha-synuclein 5'UTR reporter, inhibitor activity | 300,000 tested, 0.82% active | inhibition, % (tested at 7.5 µM); in the data active = inhibition above about 60%; inconclusive = no clear call, values can overlap the other calls;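 also: H4 neuroglioblastoma cells stably carrying SNCA 5'UTR luciferase fusion; 0% = DMSO wells and 100% = positive control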
PAX8 inh HTS – inhibitors of PAX8 transcriptional activity in RMG-I cells | RMG-I TPO-luciferase reporter, SteadyGlo, 24 h | inhibition, % at 12.6 µM | 360,000 tested, 1.2% active | AID 652154;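 active = mean replicate inhibition at least 60% with every replicate also reaching 60%; inconclusive = only one of the two criteria is met; inactive = mean below 60% and not all replicates reaching 60%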;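 also: luciferase light reporting Pax8 driven TPO promoter activity; plate controls were median of neutral control wells for no effect and mitoxantrone controls for full effect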
* marks the source's active call; other numbers are inactive results; ? = inconclusive; . = no result given.

SMILES	MITF TRPM1 inh	LMP1 NFkB inh	Shn3 3UTR inh	aSyn UTR inh	PAX8 inh HTS
CCOC(=O)C1(C)CCCN1C(=O)c1ccc(C)cc1 (stereo not drawn)	.	.	9	.	8
CC(C)c1ccc(NC(=O)C[C@H]2CC[C@H]3[C@@H](COc4ccc(NC(=O)Nc5ccc(F)c(F)c5)cc4C(=O)N3C)O2)cc1	.	.	.	.	75*
COc1ccc(CNCCC(c2ccc(OC)cc2)c2ccccc2OC)cc1 (stereo not drawn)	20	4	9	-24	20
Cc1nnc(SCC(=O)NC23CC4CC(CC(C4)C2)C3)n(N)c1=O	-11	5	-18	-22	8
COc1ccc(-c2ccc3c(c2)S(=O)(=O)c2cccc(C(=O)NCc4cc(C)oc4C(F)(F)F)c2C3=O)cc1OC	18	86*	19	.	.
O=c1cc[nH]c2ccc(Cl)cc12	.	2	-92	16	-7
CCN(CC)c1ccc(CNc2ccc3c(c2)ncn3C(C)(C)C)cc1	12	5	28	-31	1
CC1=Nn2c(nc3sc4c(c3c2=O)CCCC4)SC1	-53	-7	-21	-142	-81
Cn1c(CN2CCCC2)nc2cc(NS(=O)(=O)c3ccc(Cl)cc3)ccc21	-7	3	18	1	.
CCOc1ccc(-n2c(SCC(=O)Nc3ccccc3CC)nc3n[nH]c(C)c3c2=N)cc1	.	.	.	23	21
CCn1c2ccccc2c2cc(/C=N/n3cnnc3)ccc21	-5	83*	28	37	.
Cc1cc(N2CCN(C)CC2)nc2ccc(NC(=S)NCCN3CCc4ccccc4C3)cc12	78*	-41	18	-13	2
COc1ccc(Cl)cc1NC(=O)CN(C)CC(=O)N1CC(=O)Nc2ccccc21	13	-4	11	.	20
Cc1cc(=O)[nH]c(NN=Cc2c(Cl)cccc2Cl)n1	0	5	12	.	-17
Cc1cc(-c2ccc(S(=O)(=O)N3CCN(c4ccc(F)cc4)CC3)s2)on1	3	-3	-2	7	2
Cc1ccccc1CC(=O)NCc1cccnc1	-5	67*	11	11	-7
Cc1ccc(-c2nc(-c3ccccc3)no2)cc1	0	-14	24	?	.
Cc1ccc(NC(=O)/C(C#N)=C/c2cn(CC(=O)NCc3ccco3)c3ccccc23)cc1C	12	-23	9	43	-2
CC1=NC(=O)C(N=Nc2ccccc2)N1c1ccccc1 (stereo not drawn)	-16	-39	-66	-109	.
CCCCCN1C(=O)/C(=C/c2c(N3CCc4ccccc4C3)nc3ccccn3c2=O)SC1=S	-14	-12	-43	-94	-11
CCn1c(O)c(/C=C2\C=NN=C2c2ccccc2)sc1=S	-2	-6	-5	67*	8
O=C(c1nn2c(C(F)(F)F)cc(-c3cccs3)nc2c1Br)N1CCCc2ccccc21	0	-8	19	82*	29
Cc1cc(C(C)(C)CC(C)(C)C)ccc1OCCOCC[N+](C)(C)Cc1ccccc1	96*	9	88*	.	72*
COC(=O)N/N=C/c1cn(Cc2ccccc2F)c2ccccc12	12	6	33	51	26
CCOC(=O)N1CCN(C(=O)C2CCN(C(=O)c3ccccc3C)CC2)CC1	74*	-2	93*	.	51
SMILES	MITF TRPM1 inh	LMP1 NFkB inh	Shn3 3UTR inh	aSyn UTR inh	PAX8 inh HTS
O=C1c2ccccc2S(=O)(=O)c2cc(N3CCOCC3)ccc21	22	31	39	76*	-1
Cc1cc(NC(=O)c2cncc(Br)c2)ccc1NC(=O)c1cc2ccccc2o1	65*	5	69	78*	-1
O=C(c1cc([N+](=O)[O-])ccc1N1CCOCC1)N1CCN(c2ccccc2)CC1	57	13	3	91*	91*
Cc1ccc(C(=O)CCC(=O)OCC(=O)N2CCN(S(=O)(=O)c3ccc(C)cc3C)CC2)cc1	-5	-2	-11	.	11
COc1ccc(/C=C2/CCCC(CN(C)C)C2=O)cc1 (stereo not drawn)	68*	-34	1	.	0
COc1ccccc1C#Cc1ccc([C@H]2[C@@H](C#N)N(C(=O)C3CC3)[C@H]2CO)cc1	.	.	.	.	66*
Cc1[nH]c2c(ccc3ccccc32)c1C1C(CCN)C1(C)C (stereo not drawn)	71*	-56	13	-19	5
Cn1cc(C(=O)N/N=C/c2c(O)ccc3ccccc23)ccc1=O	69*	62*	91*	96*	59
